Here are results for 8 compounds from PubChem BioAssay (Tox21).

Assay [1] in a line: qHTS assay to identify small molecule antagonists of the estrogen related receptor (ERR) signaling pathway from Tox21 library - cell viability counter screen (AID 1224834). Also: nearly all actives have a fitted effect of over 30% in size. Summed up: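 CellTiter-Fluor fluorescence measured; ERR cells; 17.5 h compound incubation at 37 C; 30 min reagent step.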
Background: In qHTS, concentration-response curves come from the screen itself.

Assay [2] concerns the target Luciferin 4-monooxygenase (Photinus pyralis) (UniProt P08659). Nature of the assay: qHTS assay to identify small molecule inhibitors of firefly luciferase (AID 1224835). Also: nearly all actives have a fitted effect of over 25% in size. Also: potency is read from the fitted curve at half-maximal effect. Summed up: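 Inhibition of purified Photinus luciferase is measured by luminescence. Substrate levels (D-luciferin, ATP) sit at their KM values. Each compound is tested in a concentration series.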
A short description of assay [3]: qHTS assay to identify small molecule antagonists of the estrogen related receptor signaling pathway with the pleiotropic PPARgamma coactivator (PGC) from Tox21 10K library - cell viability counter screen (AID 1224840; active = well fitted cell-killing curve with a large enough effect in the repeat runs, not every such curve was filed as active; also: nearly all actives have a fitted effect of over 40% in size). Summed up: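 Here the PGC/ERR cells serve as a cytotoxicity control: they are exposed to compounds for 17.5 hours at 37 C, and live-cell signal is quantified using CellTiter-Fluor fluorescence.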

Assay [4] can be described thus: qHTS assay to identify small molecule antagonists of the estrogen related receptor signaling pathway with the pleiotropic PPARgamma coactivator (PGC) from Tox21 10K library (AID 1224841; call rule not given here; also: actives are mostly falling curves and most rising ones were filed inactive; nearly all actives have a fitted effect of over 50% in size). Summed up: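 Each well held 2,000 PGC/ERR cells, pre-incubated six hours (37 C, 5% CO2). Test substances in DMSO were added by pin tool and left for 18 h at 37 C before luciferase detection by One-Glo.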

Assay [5] in a line: qHTS assay to identify small molecule agonists of the estrogen related receptor signaling pathway with the pleiotropic PPARgamma coactivator (PGC) from Tox21 10K library (AID 1224842). Also: nearly all actives have a fitted effect of over 15% in size. Also: potency is read from the fitted curve at half-maximal effect. Summed up:
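Luminescence from One-Glo (30 min, room temperature) measured after PGC/ERR cells had 18 h at 37 C with pinned compound (23 nL in DMSO). Cells had been seeded at 2,000 per well and pre-incubated 6 h.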

For assay [6], the target named is Thyrotropin receptor (Homo sapiens) (UniProt P16473). Nature of the assay: qHTS assay to identify small molecule agonists of the thyroid stimulating hormone receptor (TSHR) signaling pathway (AID 1224843; calls by dose curve; also: nearly all actives have a fitted effect of over 45% in size). Summed up:
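HEK293 cells stably bearing the thyrotropin receptor were plated at 800 cells/well and challenged with compound (30 min, RT). Accumulated cAMP was quantified via cAMP-d2 competing for cryptate-tagged antibody.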

A short description of assay [7]: qHTS assay to identify small molecule agonists of the hypoxia (HIF-1) signaling pathway - cell viability counter screen (AID 1224844; calls by dose curve; also: nearly all actives have a fitted effect of over 50% in size). Summed up:
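Multiplexed with the HRE beta-lactamase assay, this viability read used CellTiter-Glo luminescence (30 min, RT) on HRE-bla ME-180 cells treated 17 hrs with compounds in 0.5% dialyzed FBS medium.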

A short description of assay [8]: qHTS assay to identify small molecule agonists of H2AX (AID 1224845; active = well fitted activation curve with a large enough effect in the signal ratio in the repeat runs, not every such curve was filed as active; the % refers to the signal ratio). In a few lines:
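Phospho-H2AX Ser139 measured by HTRF (ex 320 nm; em 665 and 620 nm) after 24 hr antibody incubation. Compounds, 15 concentrations, 0.76% DMSO, were applied to CHO-K1 cells for 3hr at 37C before lysis.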

A short description of assay [9]: qHTS assay to identify small molecule agonists of the hypoxia (HIF-1) signaling pathway (AID 1224846; active = well fitted activation curve with a large enough effect in the signal ratio in the repeat runs, not every such curve was filed as active; the % refers to the signal ratio). Summed up:
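Hypoxia-pathway activation was scored as increased beta-lactamase from an HRE-controlled reporter in ME-180 cells; plated at 2,000 cells per well with 0.5% dialyzed FBS, they were exposed 17 hrs to compounds and then given CCF4-AM.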

Assay [10] in a line: qHTS assay to identify small molecule agonists of H2AX - cell viability counter screen (AID 1224847; calls by dose curve; also: top concentration of the series differs between compounds; nearly all actives have a fitted effect of over 30% in size). Summed up:
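Cytotoxicity counter screen in wild-type CHO-K1 cells: a 3 hr compound treatment at 37C across 15 concentrations, followed by CellTiter-Glo luminescence to gauge viable cells.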

Assay [11] can be described thus: qHTS assay to identify small molecule antagonists of the estrogen related receptor (ERR) signaling pathway from Tox21 library (AID 1224848). Also: nearly all actives have a fitted effect of over 50% in size. In a few lines: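 Reading was by luminescence 30 min after ONE-Glo addition. Before that, ERR cells at 2,000 per well had rested 6 h at 37 C/5% CO2 and then received pin-tooled compounds in DMSO for 18 h at 37 C.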
A short description of assay [12]: qHTS assay to identify small molecule agonists of the estrogen related receptor (ERR) signaling pathway from Tox21 library (AID 1224849; calls by dose curve; also: nearly all actives have a fitted effect of over 15% in size). The following applies: ERR reporter cell line, ONE-Glo luciferase, 18 h; at 92.4 µM (top of the series) unless noted. Summed up: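 Six hours post-seeding at 37 C/5% CO2, ERR cells receive DMSO-solubilised compounds; after 18 h at 37 C, ONE-Glo reagent is applied and luminescence recorded.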

Assay [13] can be described thus: qHTS RealTime-Glo MT Cell Viability Assay in HEK293 cells - 32 hour (AID 1224868). Also: top concentration of the series differs between compounds; nearly all actives have a fitted effect of over 50% in size. Summed up:
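Reads taken at 0, 8, 16, 24, 32 and 40 h from the same wells. HEK293 cells (600/well) carried RealTime-Glo reagents from seeding, with compound added after a 5 h settle at 37 C.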

A short description of assay [14]: A CellTox Green Cytotoxicity Assay to monitor cytotoxicity in HEK293 cells - 0 hour (AID 1224869). Also: nearly all actives have a fitted effect of over 50% in size. In a few lines:
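Seeding of HEK293 cells together with cytotoxicity dye preceded a 5 h incubation at 37 C/5% CO2. Test compounds in DMSO were then added and fluorescence monitored across 40 h.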

Assay [15] can be described thus: qHTS assay to identify small molecule antagonists of the constitutive androstane receptor (CAR) signaling pathway - cell viability counter screen (AID 1224837). Also: nearly all actives have a fitted effect of over 45% in size. In a few lines: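 Using CellTiter-Fluor, viability is scored in HepG2 cells stably carrying hCAR and a 2.2kb CYP2B6 reporter after 23 hr compound exposure across 15 concentrations, with CITCO present at 50 nM.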

In assay [16] the target is Nuclear receptor subfamily 1 group I member 3 (Homo sapiens) (UniProt Q14994). Put plainly: qHTS assay to identify small molecule antagonists of the constitutive androstane receptor (CAR) signaling pathway (AID 1224838).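 Also: HepG2 cells stably expressing hCAR with CYP2B6 luciferase reporter stimulated by CITCO; nearly all actives have a fitted effect of over 40% in size.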 Summed up: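 Reporter luminescence was quantified after 24 h exposure of hCAR/CYP2B6-2.2kb double-stable HepG2 cells to compounds at 15 concentrations in the presence of 50 nM CITCO final.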

For assay [17] the target is unchanged. Nature of the assay: qHTS assay to identify small molecule agonists of the constitutive androstane receptor (CAR) signaling pathway (AID 1224839). Also: nearly all actives have a fitted effect of over 15% in size. Summed up:
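Cells were plated and incubated 4 hrs, then dosed with compounds at 15 concentrations. PK11195 was added to 0.75 uM final. After 24 hrs at 37 C, luciferase luminescence was measured.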

A short description of assay [18]: qHTS RealTime-Glo MT Cell Viability Assay in HepG2 cells - 24 hour (AID 1224867). Also: nearly all actives have a fitted effect of over 50% in size. In a few lines: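 HepG2 suspension premixed with RealTime-Glo reagents is plated at 600 cells per well and left 5 h at 37 C/5% CO2. Compounds in DMSO then go in, and bioluminescence reflecting viable cell number is recorded over 40 h.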
Assay [19] is described as follows: qHTS RealTime-Glo MT Cell Viability Assay in HepG2 cells - 40 hour (AID 1224870). Also: nearly all actives have a fitted effect of over 50% in size. Summed up: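 Real-time viability: cells seeded at 600 per well together with NanoLuc and cell-permeant prosubstrate, compounds added after 5 h incubation. Luminescence tracked at 0, 8, 16, 24, 32 and 40 h of exposure.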
Assay [20] is described as follows: qHTS assay to identify small molecule agonists of the constitutive androstane receptor (CAR) signaling pathway - cell viability counter screen (AID 1224836). Also: nearly all actives have a fitted effect of over 45% in size. Summed up:
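Cells were seeded and incubated 4 hrs. Compounds were added across 15 concentrations together with PK11195 at 0.75 uM final. Plates were incubated 23 hrs at 37 C. CellTiter-Fluor was added and fluorescence measured.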

A number with no mark means an inactive call. Inconclusive results are not listed. Calls of active or inactive are those of the source. Unless noted, calls follow the shape of the dose curve; as a rule, active = well fitted curve in the direction sought with a large enough effect in the repeat runs; inconclusive = weak or mixed curves; inactive = no such curve, though single readings can be large; an effect the other way counts as inactive or inconclusive.
% is scaled to controls: 0 for no effect and ±100 for the full control effect.

Chain of Nuclear receptor subfamily 1 group I member 3 (Homo sapiens) (Q14994 whole entry, looked up): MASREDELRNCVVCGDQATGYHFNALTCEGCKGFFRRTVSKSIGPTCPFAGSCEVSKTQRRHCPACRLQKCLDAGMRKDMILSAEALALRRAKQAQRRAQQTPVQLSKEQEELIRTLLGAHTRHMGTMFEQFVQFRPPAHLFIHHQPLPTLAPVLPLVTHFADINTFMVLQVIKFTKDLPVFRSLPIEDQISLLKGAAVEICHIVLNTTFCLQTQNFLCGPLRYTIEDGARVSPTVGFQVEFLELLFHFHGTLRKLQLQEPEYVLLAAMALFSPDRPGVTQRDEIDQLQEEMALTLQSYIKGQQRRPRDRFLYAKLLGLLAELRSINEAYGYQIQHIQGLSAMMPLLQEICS
Chain of Thyrotropin receptor (Homo sapiens) (P16473 whole entry, looked up): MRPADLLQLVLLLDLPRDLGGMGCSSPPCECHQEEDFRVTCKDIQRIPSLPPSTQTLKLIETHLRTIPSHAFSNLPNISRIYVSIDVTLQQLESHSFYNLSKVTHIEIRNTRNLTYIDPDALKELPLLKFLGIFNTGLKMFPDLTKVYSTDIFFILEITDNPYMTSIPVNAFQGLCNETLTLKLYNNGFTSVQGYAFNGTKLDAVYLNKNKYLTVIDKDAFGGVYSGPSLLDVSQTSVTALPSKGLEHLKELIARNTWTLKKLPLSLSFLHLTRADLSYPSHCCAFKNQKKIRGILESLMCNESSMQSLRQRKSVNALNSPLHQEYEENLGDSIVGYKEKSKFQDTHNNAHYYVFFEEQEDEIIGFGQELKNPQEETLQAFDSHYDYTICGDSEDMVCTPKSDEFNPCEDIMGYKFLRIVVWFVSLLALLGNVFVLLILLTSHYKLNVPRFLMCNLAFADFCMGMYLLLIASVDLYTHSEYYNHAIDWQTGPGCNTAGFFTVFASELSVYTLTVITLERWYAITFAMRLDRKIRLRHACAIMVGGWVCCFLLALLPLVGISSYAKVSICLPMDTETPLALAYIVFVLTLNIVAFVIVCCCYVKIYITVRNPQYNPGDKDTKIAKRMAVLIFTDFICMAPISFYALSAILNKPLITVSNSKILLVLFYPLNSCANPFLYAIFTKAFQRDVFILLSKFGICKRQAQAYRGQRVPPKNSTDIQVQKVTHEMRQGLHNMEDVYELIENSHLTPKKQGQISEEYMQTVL
Chain of Luciferin 4-monooxygenase (Photinus pyralis) (P08659 whole entry, looked up): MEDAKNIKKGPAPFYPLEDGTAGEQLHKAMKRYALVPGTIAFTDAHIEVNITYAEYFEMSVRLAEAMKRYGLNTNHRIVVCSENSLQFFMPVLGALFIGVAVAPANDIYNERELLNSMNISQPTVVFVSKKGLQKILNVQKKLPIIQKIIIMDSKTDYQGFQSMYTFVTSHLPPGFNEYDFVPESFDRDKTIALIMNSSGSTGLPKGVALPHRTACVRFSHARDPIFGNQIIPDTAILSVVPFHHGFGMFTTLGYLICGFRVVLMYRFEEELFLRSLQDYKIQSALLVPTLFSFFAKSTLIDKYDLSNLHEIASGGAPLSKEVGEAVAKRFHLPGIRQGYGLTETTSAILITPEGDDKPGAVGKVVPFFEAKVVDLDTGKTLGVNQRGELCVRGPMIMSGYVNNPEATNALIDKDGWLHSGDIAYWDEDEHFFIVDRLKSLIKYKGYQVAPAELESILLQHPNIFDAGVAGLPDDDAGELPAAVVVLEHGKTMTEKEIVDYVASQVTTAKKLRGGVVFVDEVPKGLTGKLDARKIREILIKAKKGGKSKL

Turning to `CC(C)C[C@H](NC(=O)OCC1c2ccccc2-c2ccccc21)C(=O)O`, the Potency entry in [1], in [3], in [4], in assay [6], in assay [7] and in [8] was “inactive” in each case. For the same compound, the Potency entry in assay [10], in assay [11], in [13] and in [14] was “inactive” in each case. In addition, the results for the Potency in assay [2] and in assay [5] were 3.56 µM (active) and 15.4 µM (active), respectively. Also, the result in assay [9] was inactive. Further, in assay [12], the activity change, positive = activation was 147% (active).
For `CC1(C)O[C@@H]2C[C@H]3[C@@H]4CCC5=CC(=O)CC[C@]5(C)[C@@]4(F)[C@@H](O)C[C@]3(C)[C@]2(C(=O)CCl)O1`, the Potency result in assay [1], in assay [2], in assay [15], in assay [16], in assay [17] and in assay [3] was “inactive” each time. In addition, the Potency result in assay [6], in assay [8], in assay [10], in [18], in assay [14] and in assay [19] was “inactive” each time.
For `c1ccc(CN(CC2=NCCN2)c2ccccc2)cc1`, the Potency entry in [1], in [2], in [20], in assay [16], in assay [17] and in assay [3] was “inactive” throughout. For the same compound, the Potency entry in [4], in assay [5], in assay [6], in assay [7], in [8] and in assay [10] was “inactive” throughout. The Potency result in assay [11], in assay [13], in [14] and in [19] was “inactive” throughout. For the same compound, the activity change, positive = activation in [12] was -0.231% [at 42.5 µM].
For `CC1(O)CSC(C)(O)CS1` (stereo unspecified), the Potency entry in assay [1], in [2], in assay [20], in [16], in assay [17] and in assay [3] was “inactive” each time. In addition, the Potency result in assay [7], in assay [8], in assay [10], in [18], in [13] and in [14] was “inactive” in each case. In addition, the Potency entry in assay [19] was “inactive”. The call in assay [9] was inactive.
As for `CCCC1CCC(=O)O1` (stereo unspecified), the Potency result in [1], in assay [2], in [20], in [16], in [17] and in [3] was “inactive” in each case. The Potency result in assay [6], in assay [7], in [8], in assay [10], in assay [18] and in assay [13] was “inactive” throughout. Moreover, the Potency result in assay [14] and in assay [19] was “inactive” throughout. Further, in [9], the result was inactive.
As for `CCc1cc(Cl)c(OC)c(C(=O)NC[C@@H]2CCCN2CC)c1O`, the Potency entry in assay [1], in [2], in assay [15], in [16], in [17] and in [3] was “inactive” in each case. The Potency entry in assay [4], in assay [5], in assay [7], in assay [8], in assay [10] and in assay [11] was “inactive” each time. The Potency entry in [18], in assay [13], in assay [14] and in assay [19] was “inactive” each time. Besides, the result in assay [9] was inactive. Also, in [12], the activity change, positive = activation was 1.1% [at 42.5 µM].
Regarding `CCOC(=O)c1cc(=O)c2c(OCC(COc3cccc4oc(C(=O)OCC)cc(=O)c34)OC(=O)[C@@H](N)CCCCN)cccc2o1`, the Potency result in assay [1], in assay [2], in assay [20], in assay [16], in [17] and in assay [3] was “inactive” each time. In addition, the Potency entry in assay [4], in [5], in [7], in assay [8], in assay [10] and in [11] was “inactive” throughout. The Potency result in assay [18], in [13], in [14] and in assay [19] was “inactive” each time. Besides, in assay [9], the compound was called inactive. The activity change, positive = activation in [12] is 8.23% [at 42.5 µM].
In the case of `COc1ccc(S(=O)(=O)Nc2nnc(CC(C)C)s2)cc1`, the Potency entry in [1], in assay [2], in assay [20], in [15], in assay [3] and in assay [7] was “inactive” throughout. In addition, the Potency result in [8], in assay [10], in assay [18], in assay [13], in assay [14] and in assay [19] was “inactive” each time. Also, the compound was called inactive in assay [9].
